Unmarked numbers belong to inactive results. Records with an inconclusive call do not appear. Activity calls are given as the source filed them. Unless noted, calls follow the shape of the dose curve; as a rule, active = well fitted curve in the direction sought with a large enough effect; inconclusive = small, poorly fitted or top-dose-only effect, or another doubt; inactive = no such curve, though single readings can be large; an effect the other way counts as inactive or inconclusive.
Tests used:
[1] = molecular target: Lysosomal acid glucosylceramidase (Homo sapiens) (UniProt P04062); test: Glucocerebrosidase-p2 (AID 348; in the data active = potency below about 10 µM; also: potency is read from the fitted curve at half-maximal effect); details: purified GBA, blue fluorogenic substrate, 40 min
Outline: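 Compounds titrated from 0.6 nM upwards against 0.2 nM enzyme in pH 5.9 citric acid/KH2PO4, taurocholate, tween-20; blue fluorogenic substrate 80 uM, 40 min room temperature, stopped and read Ex 365/Em 440 for AC50.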

[2] = AP1 Signaling Pathway (AID 357; active = well fitted curve in either direction with a large enough effect, not every such curve was filed as active;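 also: ME-180 reporter cells stimulated with EGF at its EC50 level; % is scaled to controls: 0 for no effect and ±100 for the full control effect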); details: ME-180 AP-1-bla reporter, EGF-induced, beta-lactamase ratio, 5 h; at 7.69 µM (top of the series) unless noted
Outline: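 Titration-series screen for positive or negative modulators of EC50 EGF-induced signaling in ME-180 cells carrying an AP-1-driven beta-lactamase reporter. After 5 hours at 37 degrees Celsius, CCF4 460nm/530nm emission ratio gave %Activity; AC50 values derived.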

[3] = Stat Signaling Pathway (AID 446; active = well fitted curve in either direction with a large enough effect, not every such curve was filed as active;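 also: ME-180 cervical cancer cells given 40 pM IL-6 alongside compound; SIE-controlled beta-lactamase reporter measured as 460/530 nm FRET emission ratio; % is scaled to controls: 0 for no effect and ±100 for the full control effect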); details: ME-180 SIE beta-lactamase reporter, IL-6 stimulated, 5 h; at 7.69 µM (top of the series) unless noted
Outline: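 ME-180 cells carrying a SIE-driven beta-lactamase reporter are stimulated with 40 pM IL-6 for 5 h at 37C in the presence of compound. The 460/530 nm FRET substrate ratio is read after 2.5 h at RT. Data are normalised to 300 pM IL-6 and to 125 nM JAK inhibitor controls.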

[4] = molecular target: Glucocorticoid receptor (Homo sapiens) (UniProt P04150); test: GR-GFP Redistribution (AID 450;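 active = compounds whose dose series gives a full or clear partial fitted curve of increased nuclear translocation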; also: potency is read from the fitted curve at half-maximal effect); details: U2OS GR-GFP nuclear translocation, laser cytometry, 2 h
[5] = molecular target: Glucocorticoid receptor (Homo sapiens) (UniProt P04150); test: GR-EFC Redistribution (AID 451; calls by dose curve; also: potency is read from the fitted curve at half-maximal effect); details: CHO-K1 GR-EFC translocation, beta-gal luminescence, 2 h
Outline: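 CHO-K1 cells stably expressing nuclear-localized β-gal enzyme acceptor and GR fused C-terminally to the enzyme donor fragment; ligand-driven nuclear translocation restores β-gal by complementation. Compounds titrated up to 46 uM final, 2 h at 37 °C; luminescence read.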

[6] = molecular target: Mitogen-activated protein kinase 10 (Mus musculus) (UniProt Q61831); test: JNK3 AlphaScreen Assay (AID 530; active = well fitted curve in either direction with a large enough effect, not every such curve was filed as active;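 also: kinase came from lysate of stimulated human HepG2 cells; signal reports phosphorylation of biotinylated GST-cJun 1-79 at Ser73 with 10 µM ATP; % is scaled to controls: 0 for no effect and ±100 for the full control effect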); details: JNK3 lysate, c-Jun phosphorylation; series mostly up to 57.1 µM
Outline: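 Inhibitors reduce antibody binding to phosphorylated biotin-cJun, lowering AlphaScreen luminescence. Lysates from HepG2 cells pre-activated by IL-1beta plus TNF-alpha supplied JNK3; compounds were titrated.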

[7] = molecular target: 3',5'-cyclic-AMP phosphodiesterase 4B (Homo sapiens) (UniProt Q07343); test: qHTS Assay for Inhibitors of PDE-IV (AID 607; active = well fitted activation curve with a large enough effect in the main read-out, with a control signal flat, not every such curve was filed as active; also: % of control where 0% means no effect); details: HEK293 ACTOne CNG channel cells, membrane potential fluorescence; series mostly up to 22.9 µM
Outline: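 HEK293 ACTOne cells with CNG channel (1000/well), endogenous PDE4; membrane potential dye, compounds up to 22.9 uM final. Fluorescence Ex 535/Em 590; RO 20-1724 (100 uM final) as reference.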

[8] = qHTS Assay for Identification of Small Molecule Agonists for Hypoxia Response Element Signaling Pathway (AID 914; active = well fitted activation curve with a large enough effect in the signal ratio, with a control signal flat, not every such curve was filed as active; the % refers to the signal ratio; also: potency is read from the fitted curve at half-maximal effect; as to activation: % of control where 0% means no effect); details: ME-180 (cervical carcinoma) HRE-bla reporter, beta-lactamase ratio, CoCl2, 17 h; activation: stronger effect = higher value
Outline: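 Cells were plated overnight, pin-dosed with compound in a titration series, co-stimulated with EC50 CoCl2 and incubated 17 hours at 37 degrees Celsius. CCF4 substrate was then loaded, and AC50 values came from the 460nm/530nm ratio.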

[9] = molecular target: Dual specificity protein kinase CLK4 (Homo sapiens) (UniProt Q9HAZ1); test: qHTS Assay for Inhibitors of CDC-like Kinase 4 (Kinase-Glo Assay) (AID 1770); details: recombinant Clk4, Kinase-Glo ATP depletion luminescence; series mostly up to 66.7 µM; also: nearly all actives have a fitted effect of over 65% in size; also: potency is read from the fitted curve at half-maximal effect
Outline: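 Readout: Kinase-Glo luminescence from ATP left after a 4.5 h room-temperature reaction of 25 nM Clk4 with 100 uM RS peptide and 1 uM ATP (final). Buffer: 25 mM Tris pH 7.5, 10 mM MgCl2.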

[10] = molecular target: Dual specificity protein kinase CLK4 (Homo sapiens) (UniProt Q9HAZ1); test: qHTS Assay for Inhibitors of CDC-like Kinase 4 (ADP-Glo Assay) (AID 1771); details: recombinant CLK4, ADP-Glo luminescence; series mostly up to 80 µM; also: nearly all actives have a fitted effect of over 70% in size; also: potency is read from the fitted curve at half-maximal effect
Outline: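 Luminescence from ADP-Glo reports ADP produced by 25 nM Clk4 acting on 100 uM RS repeat peptide with 1 uM ATP over 1 hr at room temperature; residual ATP is depleted before ADP is converted to ATP for detection.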

[11] = molecular target: Ubiquitin carboxyl-terminal hydrolase 1 (Homo sapiens) (UniProt O94782); test: Inhibitors of USP1/UAF1: Pilot qHTS (AID 504865); details: purified USP1/UAF1, Ub-rhodamine cleavage fluorescence; series mostly up to 54.9 µM; also: nearly all actives have a fitted effect of over 35% in size; also: potency is read from the fitted curve at half-maximal effect
Outline: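 1nM USP1/UAF1 + cpd, 15 min RT; start w/ Ub-Rho 150nM final; kinetic FL 480/540 nm, 6 reads q60 s. Buffer 50mM HEPES pH 7.8, 0.5mM EDTA, 1mM TCEP, 0.01% Tween-20, 0.1 mg/ml BSA.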

[12] = Primary qHTS for small molecule stabilizers of the endoplasmic reticulum resident proteome: Secreted ER Calcium Modulated Protein (SERCaMP) assay (AID 1508630); details: SH-SY5Y GLuc-SERCaMP (Gaussia luciferase released on ER calcium loss) secretion, thapsigargin, luminescence; series mostly up to 38.4 µM; also: % is scaled to controls: 0 for no effect and ±100 for the full control effect
Outline: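 GLuc-SERCaMP-expressing SH-SY5Y cells, pretreated 16 h with compound, are challenged with thapsigargin to empty ER calcium stores; after 4 h, coelenterazine is added directly to the medium and luminescence is imaged.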

[13] = molecular target: Cytochrome P450 1A2 (Homo sapiens) (UniProt P05177); test: p450-cyp1a2 (AID 410; calls by dose curve; also: potency is read from the fitted curve at half-maximal effect); details: recombinant CYP1A2, luciferin-ME demethylation, luminescence; series mostly up to 57 µM
Outline: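 Luminescent readout of luciferin formed from Luciferin-ME by human CYP1A2; data normalized against complete inhibition by 57 uM furafylline. Enzyme 20nM, substrate 100uM at Km, 100mM KPO4 buffer, 60 min reaction at room temperature.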

[14] = NFAT Signaling Pathway (AID 444; active = well fitted curve in either direction with a large enough effect, not every such curve was filed as active); details: Jurkat NFAT-bla M1, carbachol, beta-lactamase ratio, 5 h; at 7.69 µM (top of the series) unless noted
Outline: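 Jurkat cells carrying an NFAT-driven β-lactamase reporter and co-transfected muscarinic M1 receptor were treated with compound plus carbachol (1 uM final, an EC50 level) for 5 h at 37 °C. CCF4 loading followed for 1 h at RT; 460/530 nm ratio gave %activity.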

[15] = molecular target: Cytochrome P450 3A4 (Homo sapiens) (UniProt P08684); test: qHTS Assay for Inhibitors and Substrates of Cytochrome P450 3A4 (AID 884); details: recombinant CYP3A4, Luciferin-PPXE luminescence; series mostly up to 57.1 µM; also: potency is read from the fitted curve at half-maximal effect; nearly all actives have a fitted effect of over 50% in size
Outline: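 20 nM human CYP3A4 with 25 uM Luciferin-PPXE (at KM) in 200 mM KPO4, preincubated 10 min with compound; NADPH regeneration started a 60 min RT reaction. Luciferin detected by luminescence, normalized to 57 uM ketoconazole as full inhibition.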

[16] = molecular target: Cytochrome P450 3A4 (Homo sapiens) (UniProt P08684); test: qHTS Assay for Activators of Cytochrome P450 3A4 (AID 885); details: recombinant CYP3A4, Luciferin-PPXE luminescence, 60 min; series mostly up to 57.1 µM; also: nearly all actives have a fitted effect of over 65% in size
Outline: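 Human CYP3A4 (20 nM) with Luciferin-PPXE at 25 uM (its KM) in 200 mM KPO4; 10 min compound preincubation, then NADPH regeneration and 60 min reaction at RT. Luciferin read by luminescence; normalized to 57 uM ketoconazole full inhibition.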

[17] = molecular target: Cytochrome P450 2D6 (Homo sapiens) (UniProt P10635); test: qHTS Assay for Inhibitors and Substrates of Cytochrome P450 2D6 (AID 891); details: recombinant CYP2D6, luciferin-ME EGE luminescence; series mostly up to 57.1 µM; also: potency is read from the fitted curve at half-maximal effect; nearly all actives have a fitted effect of over 60% in size
Outline: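 Human CYP2D6 (5 nM) with 30 uM Luciferin-ME EGE (at Km) in 100 mM KPO4, compound preincubated 10 min, then NADPH regeneration system for 60 min at room temperature. Luciferin read by luminescence; normalized to 1.43 uM quinidine.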

[18] = molecular target: Cytochrome P450 2C19 (Homo sapiens) (UniProt P33261); test: qHTS Assay for Inhibitors and Substrates of Cytochrome P450 2C19 (AID 899); details: recombinant CYP2C19, luciferin-H EGE luminescence; series mostly up to 57.1 µM; also: potency is read from the fitted curve at half-maximal effect; nearly all actives have a fitted effect of over 60% in size
Outline: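 In 50mM KPO4, the reaction held 5nM enzyme and KM-level (10uM) Luciferin-H EGE; it ran 60 min at 37C after NADPH regeneration and a 10 min compound preincubation. Luminescence values were scaled to 57uM ketoconazole as complete inhibition.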

[19] = molecular target: Dual specificity protein kinase CLK4 (Homo sapiens) (UniProt Q9HAZ1); test: qHTS Assay for Inhibitors of CDC-like Kinase 4 (ADP-FP Assay) (AID 1795); details: Transcreener ADP fluorescence polarization; series mostly up to 50 µM; also: potency is read from the fitted curve at half-maximal effect; nearly all actives have a fitted effect of over 60% in size
Outline: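 FP readout: Orange Transcreener ADP2 tracer (4 nM) plus ADP antibody, read after 30 min at room temperature. Kinase step: 6.25 nM Clk4, 100 uM RS peptide, 1 uM ATP, pH 7.5, 1 h.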

Sequence of Ubiquitin carboxyl-terminal hydrolase 1 (Homo sapiens) (O94782 whole entry, looked up): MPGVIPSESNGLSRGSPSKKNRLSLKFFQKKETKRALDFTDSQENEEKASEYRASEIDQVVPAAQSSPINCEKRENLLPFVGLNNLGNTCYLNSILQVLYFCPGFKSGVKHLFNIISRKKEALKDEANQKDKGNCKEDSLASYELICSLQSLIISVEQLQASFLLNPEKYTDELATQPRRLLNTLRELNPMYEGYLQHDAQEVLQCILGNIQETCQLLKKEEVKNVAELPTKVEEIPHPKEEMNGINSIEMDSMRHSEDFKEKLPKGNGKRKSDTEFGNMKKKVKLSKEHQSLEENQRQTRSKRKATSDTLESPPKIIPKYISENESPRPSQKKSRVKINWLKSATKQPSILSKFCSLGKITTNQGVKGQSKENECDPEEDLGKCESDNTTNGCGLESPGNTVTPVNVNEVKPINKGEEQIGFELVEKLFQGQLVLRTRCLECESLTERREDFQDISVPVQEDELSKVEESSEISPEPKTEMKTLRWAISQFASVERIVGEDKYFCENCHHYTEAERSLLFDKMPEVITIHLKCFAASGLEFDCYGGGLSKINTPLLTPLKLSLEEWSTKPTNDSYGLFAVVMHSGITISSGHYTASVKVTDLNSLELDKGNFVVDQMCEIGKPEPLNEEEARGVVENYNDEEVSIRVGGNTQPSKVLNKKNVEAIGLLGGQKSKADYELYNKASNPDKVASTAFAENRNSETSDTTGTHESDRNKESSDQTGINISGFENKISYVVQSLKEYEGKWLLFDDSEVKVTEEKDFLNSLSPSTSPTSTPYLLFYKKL
Sequence of Cytochrome P450 1A2 (Homo sapiens) (P05177 whole entry, looked up): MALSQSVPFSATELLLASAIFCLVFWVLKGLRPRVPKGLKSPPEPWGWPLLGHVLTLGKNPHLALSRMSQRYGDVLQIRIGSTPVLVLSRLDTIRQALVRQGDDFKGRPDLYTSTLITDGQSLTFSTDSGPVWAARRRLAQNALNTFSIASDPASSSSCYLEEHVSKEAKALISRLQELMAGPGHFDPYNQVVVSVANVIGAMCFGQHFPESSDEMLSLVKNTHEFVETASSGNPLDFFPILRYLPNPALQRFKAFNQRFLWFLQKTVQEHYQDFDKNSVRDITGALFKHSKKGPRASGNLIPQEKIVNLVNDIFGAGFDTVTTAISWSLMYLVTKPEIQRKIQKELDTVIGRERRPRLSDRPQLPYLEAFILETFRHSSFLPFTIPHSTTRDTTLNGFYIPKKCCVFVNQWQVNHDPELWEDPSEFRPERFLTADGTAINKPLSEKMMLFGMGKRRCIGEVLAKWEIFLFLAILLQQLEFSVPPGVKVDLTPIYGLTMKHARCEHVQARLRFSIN
Sequence of Lysosomal acid glucosylceramidase (Homo sapiens) (P04062 whole entry, looked up): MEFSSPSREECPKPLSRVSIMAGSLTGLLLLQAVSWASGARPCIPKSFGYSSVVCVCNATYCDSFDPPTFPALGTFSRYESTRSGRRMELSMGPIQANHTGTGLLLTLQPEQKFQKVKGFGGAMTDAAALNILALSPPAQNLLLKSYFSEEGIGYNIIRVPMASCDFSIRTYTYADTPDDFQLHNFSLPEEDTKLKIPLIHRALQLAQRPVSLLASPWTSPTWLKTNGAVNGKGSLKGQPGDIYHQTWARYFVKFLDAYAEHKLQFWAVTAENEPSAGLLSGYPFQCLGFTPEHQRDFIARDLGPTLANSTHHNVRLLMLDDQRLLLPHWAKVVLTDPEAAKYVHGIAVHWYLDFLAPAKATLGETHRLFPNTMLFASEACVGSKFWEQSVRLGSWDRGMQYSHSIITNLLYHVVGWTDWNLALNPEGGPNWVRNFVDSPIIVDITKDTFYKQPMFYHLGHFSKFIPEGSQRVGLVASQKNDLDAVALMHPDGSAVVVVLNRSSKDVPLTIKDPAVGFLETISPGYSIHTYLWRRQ
Sequence of Cytochrome P450 3A4 (Homo sapiens) (P08684 whole entry, looked up): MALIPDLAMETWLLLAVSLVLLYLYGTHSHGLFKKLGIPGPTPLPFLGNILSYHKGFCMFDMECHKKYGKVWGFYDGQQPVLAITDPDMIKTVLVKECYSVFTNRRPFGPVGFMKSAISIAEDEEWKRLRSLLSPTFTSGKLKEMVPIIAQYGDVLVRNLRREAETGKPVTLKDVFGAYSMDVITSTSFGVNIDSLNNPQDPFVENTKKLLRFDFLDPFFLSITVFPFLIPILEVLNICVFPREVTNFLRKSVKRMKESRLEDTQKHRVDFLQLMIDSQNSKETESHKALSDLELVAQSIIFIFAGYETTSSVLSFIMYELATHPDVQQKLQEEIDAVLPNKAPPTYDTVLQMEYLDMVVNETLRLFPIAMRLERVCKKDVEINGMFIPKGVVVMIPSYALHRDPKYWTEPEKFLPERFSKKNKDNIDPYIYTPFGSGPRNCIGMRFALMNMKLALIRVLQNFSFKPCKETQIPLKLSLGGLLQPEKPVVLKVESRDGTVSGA
Sequence of Cytochrome P450 2C19 (Homo sapiens) (P33261 whole entry, looked up): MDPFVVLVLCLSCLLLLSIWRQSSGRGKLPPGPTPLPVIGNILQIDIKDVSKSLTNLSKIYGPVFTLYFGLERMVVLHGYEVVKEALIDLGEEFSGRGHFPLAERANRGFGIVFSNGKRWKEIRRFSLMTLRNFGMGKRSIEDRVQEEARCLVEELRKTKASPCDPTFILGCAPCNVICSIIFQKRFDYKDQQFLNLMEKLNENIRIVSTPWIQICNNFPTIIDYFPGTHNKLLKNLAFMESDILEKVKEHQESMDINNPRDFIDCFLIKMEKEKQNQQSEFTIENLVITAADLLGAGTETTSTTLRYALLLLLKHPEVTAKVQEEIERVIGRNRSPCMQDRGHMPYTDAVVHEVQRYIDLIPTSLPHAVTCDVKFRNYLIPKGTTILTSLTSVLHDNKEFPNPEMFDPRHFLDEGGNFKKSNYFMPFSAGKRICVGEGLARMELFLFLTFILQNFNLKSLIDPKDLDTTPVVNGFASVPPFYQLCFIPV
Sequence of Dual specificity protein kinase CLK4 (Homo sapiens) (Q9HAZ1 whole entry, looked up): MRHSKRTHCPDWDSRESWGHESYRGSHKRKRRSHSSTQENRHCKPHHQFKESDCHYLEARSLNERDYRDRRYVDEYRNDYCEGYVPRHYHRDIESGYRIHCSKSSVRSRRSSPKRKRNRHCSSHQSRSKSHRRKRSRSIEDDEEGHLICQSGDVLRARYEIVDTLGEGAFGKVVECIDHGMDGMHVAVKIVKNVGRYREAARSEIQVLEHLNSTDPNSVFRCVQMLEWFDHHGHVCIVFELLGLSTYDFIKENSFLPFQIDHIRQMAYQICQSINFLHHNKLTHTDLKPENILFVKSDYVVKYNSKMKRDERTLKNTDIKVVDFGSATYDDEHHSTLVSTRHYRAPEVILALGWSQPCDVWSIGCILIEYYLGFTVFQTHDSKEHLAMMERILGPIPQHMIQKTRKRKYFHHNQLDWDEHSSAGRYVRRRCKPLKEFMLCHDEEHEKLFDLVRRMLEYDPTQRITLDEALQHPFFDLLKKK
Sequence of 3',5'-cyclic-AMP phosphodiesterase 4B (Homo sapiens) (Q07343 whole entry, looked up): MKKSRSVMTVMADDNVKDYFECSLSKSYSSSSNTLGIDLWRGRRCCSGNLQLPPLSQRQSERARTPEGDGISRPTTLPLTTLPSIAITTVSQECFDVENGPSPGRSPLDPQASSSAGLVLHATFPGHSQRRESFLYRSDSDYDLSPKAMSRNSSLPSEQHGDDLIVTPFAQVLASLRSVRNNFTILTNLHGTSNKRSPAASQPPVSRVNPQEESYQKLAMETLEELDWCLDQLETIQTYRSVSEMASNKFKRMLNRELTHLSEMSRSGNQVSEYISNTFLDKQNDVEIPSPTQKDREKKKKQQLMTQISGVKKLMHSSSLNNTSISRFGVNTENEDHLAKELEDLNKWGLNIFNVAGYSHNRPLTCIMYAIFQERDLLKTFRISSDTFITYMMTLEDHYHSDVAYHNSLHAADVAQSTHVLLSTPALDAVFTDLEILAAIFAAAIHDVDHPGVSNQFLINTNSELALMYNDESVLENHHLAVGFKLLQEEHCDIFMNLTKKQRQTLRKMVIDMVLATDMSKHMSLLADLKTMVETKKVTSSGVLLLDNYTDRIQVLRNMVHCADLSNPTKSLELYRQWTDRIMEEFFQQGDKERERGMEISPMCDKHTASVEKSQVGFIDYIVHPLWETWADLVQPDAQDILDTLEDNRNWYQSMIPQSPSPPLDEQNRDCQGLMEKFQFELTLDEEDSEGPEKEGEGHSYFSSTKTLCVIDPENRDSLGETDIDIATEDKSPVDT
Sequence of Glucocorticoid receptor (Homo sapiens) (P04150 whole entry, looked up, the tested form may be a part): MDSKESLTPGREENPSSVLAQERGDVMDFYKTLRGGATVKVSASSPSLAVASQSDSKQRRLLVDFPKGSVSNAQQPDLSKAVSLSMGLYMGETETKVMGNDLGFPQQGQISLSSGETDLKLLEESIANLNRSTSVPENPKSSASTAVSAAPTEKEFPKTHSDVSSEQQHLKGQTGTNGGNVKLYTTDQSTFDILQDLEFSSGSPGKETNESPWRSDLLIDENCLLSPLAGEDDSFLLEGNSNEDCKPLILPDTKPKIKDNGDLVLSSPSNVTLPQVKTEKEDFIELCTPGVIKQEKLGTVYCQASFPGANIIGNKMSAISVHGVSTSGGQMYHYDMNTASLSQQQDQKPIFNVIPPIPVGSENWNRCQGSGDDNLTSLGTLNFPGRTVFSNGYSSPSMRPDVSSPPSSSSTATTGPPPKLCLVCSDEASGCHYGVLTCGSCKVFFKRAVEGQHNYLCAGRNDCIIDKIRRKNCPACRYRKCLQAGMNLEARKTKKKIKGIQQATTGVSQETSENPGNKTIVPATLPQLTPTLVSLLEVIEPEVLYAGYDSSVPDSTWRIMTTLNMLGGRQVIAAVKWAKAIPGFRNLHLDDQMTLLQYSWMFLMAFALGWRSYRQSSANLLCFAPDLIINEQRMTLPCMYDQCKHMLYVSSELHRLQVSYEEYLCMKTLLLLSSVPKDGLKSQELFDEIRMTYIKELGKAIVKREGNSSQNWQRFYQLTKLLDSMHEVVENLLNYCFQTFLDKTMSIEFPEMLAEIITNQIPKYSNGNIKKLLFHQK

SMILES | Potency [1] | activity change, negative = inhibition [2] | activity, negative = inhibition [3] | Potency [4] | Potency [5] | Potency [6] | Potency [7] | activation [8] | Potency [9] | Potency [10] | Potency [11] | outcome [12] | Potency [13] | activity change, negative = inhibition [14] | Potency [15] | Potency [16] | Potency [17] | Potency [18] | Potency [8] | Potency [19]
CN(C)c1ccc(-c2ccc3ncnc(N(C)Cc4ccco4)c3c2)cc1 | > 11.4 µM | -28.7% | -0.793% | > 46 µM | > 46 µM | inactive | inactive | -3.37% | 8.91 µM (active) | 7.08 µM (active) | inactive | inactive | – | – | – | – | – | – | – | –
COc1ccc2[nH]cc(CCNc3ccnc(-c4ccccc4Cl)n3)c2c1 | – | -9.46% | -20.6% | > 46 µM | > 46 µM | – | inactive | – | 22.4 µM (active) | 22.4 µM (active) | inactive | inactive | 0.398 µM (active) | 5.21% | 2 µM (active) | inactive | – | – | – | –
CN(C)c1ccc(-c2ccc3ncnc(NC4CC4)c3c2)cc1 | > 11.4 µM | – | -20.9% | > 46 µM | > 46 µM | inactive | inactive | – | 3.55 µM (active) | 7.94 µM (active) | inactive | inactive | 0.2 µM (active) | -2.46% | 3.16 µM (active) | inactive | – | – | – | –
COc1cccc(Nc2ncc3nc(-c4ccc(Cl)cc4)c(=O)n(C[C@H]4CCCO4)c3n2)c1 | > 11.4 µM | -20.5% | 4.74% | – | > 46 µM | inactive | inactive | – | inactive | inactive | – | inactive | – | 2.35% | – | inactive | – | – | – | –
COc1ccccc1CNc1ncnc2ccc(-c3ccc4c(c3)OCO4)cc12 | > 11.4 µM | – | -7.21% | > 46 µM | > 46 µM | inactive | – | – | 0.0794 µM (active) | 0.158 µM (active) | inactive | inactive | 0.794 µM (active) | -26.5% | 1.26 µM (active) | – | 0.794 µM (active) | 3.16 µM (active) | – | –
COc1ccccc1CNc1cc(-c2ccc(C(=O)N(C)C)cc2)ncn1 | > 11.4 µM | – | – | > 46 µM | > 46 µM | inactive | – | 6.06% | 7.08 µM (active) | 7.08 µM (active) | inactive | inactive | 7.94 µM (active) | 8.83% | – | inactive | – | – | – | –
Cc1noc(C)c1-c1ccc2ncnc(N3CCC(C(=O)O)CC3)c2c1 | > 11.4 µM | – | 10.8% | > 46 µM | > 46 µM | inactive | inactive | – | 25.1 µM (active) | 25.1 µM (active) | inactive | inactive | 25.1 µM (active) | -4.03% | – | – | – | – | – | –
O=c1c(-c2cc(F)cc(F)c2)nc2cnc(N3CCOCC3)nc2n1Cc1ccc(F)cc1 | > 11.4 µM | – | – | – | > 46 µM | inactive | inactive | – | inactive | inactive | inactive | inactive | – | – | – | – | – | – | 3.16 µM (active) | –
COc1ccccc1CNc1ccnc(-c2cccc(C#N)c2)n1 | > 11.4 µM | -13.8% | -11.8% | > 46 µM | > 46 µM | inactive | inactive | – | 7.94 µM (active) | – | inactive | inactive | 0.794 µM (active) | 8.07% | 3.98 µM (active) | inactive | – | 3.98 µM (active) | – | 3.16 µM (active)
COc1cccc(-c2nccc(NCc3ccccc3)n2)c1 | > 11.4 µM | – | -13.5% | > 46 µM | > 46 µM | inactive | – | – | 15.8 µM (active) | 15.8 µM (active) | 25.1 µM (active) | inactive | 0.501 µM (active) | 15.6% | 3.98 µM (active) | inactive | – | 7.94 µM (active) | – | –
COc1cccc(-c2nccc(NCCc3c[nH]c4ccc(OC)cc34)n2)c1 | 6.96 µM (active) | – | -25.8% | – | > 46 µM | inactive | – | – | 25.1 µM (active) | 28.2 µM (active) | inactive | inactive | – | -15.8% | – | – | – | – | – | –
CNc1ncnc2ccc(-c3ccccc3C#N)cc12 | – | 21.4% | -1.74% | > 46 µM | > 46 µM | inactive | inactive | – | 6.31 µM (active) | 7.08 µM (active) | inactive | inactive | 1 µM (active) | 23.3% | – | inactive | – | – | – | –
COc1cccc(-c2cc(NCc3ccccc3OC)ncn2)c1 | – | -14.5% | -1.37% | > 46 µM | > 46 µM | inactive | inactive | – | 15.8 µM (active) | 28.2 µM (active) | inactive | inactive | 1.26 µM (active) | 6.41% | – | inactive | – | 7.94 µM (active) | – | –
